The results in this text go back to the supplement of paper PMC3484114.

Each structure is given as a SMILES string. ± gives the standard deviation.

The experiment deals with OVCAR-3-derived ovarian cancer stem-like cells (spheroids). Description: cell growth relative to untreated control; higher = more growth (less inhibition). The note with it: 2.29 µM; 96 h. The essentials: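 Stem-like cells derived from OVCAR-3 spheroids were dissociated with trypsin and seeded at 50,000 cells/mL in stem cell medium in ultra-low attachment 96-well plates, then preincubated for 24 h. Each compound was added at 2.29 uM to 4 replicate wells and left for 96 h at 37°C, 5% CO2. Viability came from TOX8 resazurin fluorescence (ex 560/em 590 nm) read after 4 h. Percent growth was expressed relative to untreated wells, after blank subtraction and removal of outliers by the Grubbs test.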

For the compound `CCCC/C=C/C=C/C=C/CCCCCCCC(=O)OCC(COC(=O)CCCCCCC/C=C/C1C=CC(CCCC)C(C(=O)O)C1C(=O)O)OC(=O)CCCCCCC/C=C/C=C/C=C/CCCC.OCCNCO` (stereo unspecified), the cell growth stood at 115 ± 16%.

On to `CC(O)CCC(=O)c1ccoc1` (stereo unspecified), for which the cell growth is 99 ± 17%.

On to `CC[C@](C)(O)C(=O)O[C@H]1C(=O)O[C@@H]2C[C@H]3C(C)=C[C@H](O)[C@@H](O)[C@]3(C)[C@H]3[C@@]4(O)OC[C@]32[C@@H]1[C@@H](C)[C@H]4O`, for which the cell growth is 138 ± 54%.

`COc1ccc(NC2=NCCO2)c2c1CCCC2` returned a cell growth of 98.5 ± 10%.

For the compound `Oc1cccc2cccnc12`, the cell growth amounted to 80.4 ± 14%.

The compound `CCOC(OC1=C(C#N)CCC1)C(C)[Se]c1ccccc1` (stereo unspecified) yielded a cell growth of 147 ± 33%.

Compound `CC[C@@]12CCCN3CC[C@]4(c5cccc(OC)c5N(C(C)=O)[C@@H]4CC1)[C@H]32` gave a cell growth of 144 ± 29%.

As for `CC1=C2C(=CC(C)(C)[C@@H]2O)C(=O)[C@](C)(O)C12CC2`, the cell growth came out at 20.3 ± 2.4%.

Turning to `COC1C(C)OC(OC2CC(C)(O)Cc3cc4c(c(O)c32)C(=O)c2c(O)cc3c(c2C4=O)OC2OC3(C)C(O)C(N(C)C)C2O)C(OC)C1(C)OC` (stereo unspecified), the cell growth turned out to be 8.5 ± 3.2%.

Compound `CC1(C)CC2=NO[Se]3=C2C(=NO3)C1` showed a cell growth of 22.1 ± 4.6%.

In turn, `CO[C@@H]1[C@H](O)C[C@@H](O[C@@H]2C[C@H](Oc3cc4cc5c(c(O)c4c(O)c3C)C(=O)[C@@H](O[C@H]3C[C@@H](O[C@H]4C[C@@H](O[C@H]6C[C@](C)(O)[C@@H](OC(C)=O)[C@H](C)O6)[C@H](O)[C@@H](C)O4)[C@H](O)[C@@H](C)O3)[C@H]([C@H](OC)C(=O)[C@@H](O)[C@@H](C)O)C5)O[C@H](C)[C@@H]2OC(C)=O)O[C@@H]1C` came in with a cell growth of 12.5 ± 3.1%.

Consider `O=C([CH-]C(=O)C(F)(F)F)c1ccccc1.O=C([CH-]C(=O)C(F)(F)F)c1ccccc1.O=C([CH-]C(=O)C(F)(F)F)c1ccccc1.O=C([CH-]C(=O)C(F)(F)F)c1ccccc1.[Eu+3].c1ccncc1`, for which the cell growth came out at 104 ± 18%.

The compound `COc1cc([C@H]2c3cc4c(cc3C[C@@H]3COC(=O)[C@H]32)OCO4)cc(OC)c1OC` returned a cell growth of 39.5 ± 18%.

In turn, `CCC[CH2][Sn]([CH2]CCC)([CH2]CCC)[O]c1cc(Cl)c(Cl)cc1Cl` gave a cell growth of 8.8 ± 3.7%.

In turn, `CC[C@H](C)[C@@H]1NC(=O)[C@@H](NC(=O)c2c3nc4c(C(=O)N[C@@H]5C(=O)N[C@@H](C(C)C)C(=O)N6CCC[C@H]6C(=O)N(C)CC(=O)N(C)[C@@H](C(C)C)C(=O)O[C@@H]5C)ccc(C)c4oc-3c(C)c(=O)c2N)[C@@H](C)OC(=O)[C@H](C(C)C)N(C)C(=O)CN(C)C(=O)[C@@H]2CCCN2C1=O` yielded a cell growth of 10.9 ± 3.5%.

`CC12CCC(O)CC1CCC1C2CCC2(C)C(C3=CC(=O)OC3)CCC12O` (stereo unspecified) showed a cell growth of 26.5 ± 3.1%.

For the compound `N#CC(NCc1cccc(CNC(C#N)c2ccccc2)c1)c1ccccc1` (stereo unspecified), the cell growth was found to be 93.3 ± 30%.

As to `COC(=O)[C@@]12OC[C@]34[C@H]([C@@H](O)[C@@H]1O)[C@@]1(C)CC(=O)C(O)=C(C)[C@@H]1C[C@H]3OC(=O)[C@H](OC(=O)/C=C(\C)C(C)C)[C@@H]24`, the cell growth was 6.1 ± 4.4%.

In turn, `CC1=CC(O)C(O)C2(C)C1CC1OC(=O)C(O)C3C(C)C(O)C4(O)OCC13C42` (stereo unspecified) came in with a cell growth of 128 ± 36%.

Regarding `O=C1N[C@@H]2C(=C[C@H](O)[C@@H](O)[C@H]2O)c2cc3c(cc21)OCO3`, the cell growth amounted to 31.7 ± 7.1%.

With `CC1OC(O[C@@H]2C=C3CC[C@@H]4[C@H](CC[C@]5(C)[C@@H](c6ccc(=O)oc6)CC[C@]45O)[C@@]3(C)CC2)C(O)C(O)C1O` (stereo partly specified), the cell growth is 24.5 ± 6.9%.

Regarding `CC[C@@]1(O)C[C@H](O[C@H]2C[C@H](N(C)C)[C@H](O)[C@H](C)O2)c2c(cc3c(c2O)C(=O)c2c(O)ccc(O)c2C3=O)[C@H]1C(=O)OC`, the cell growth came out at 50.3 ± 31%.

The compound `CCCNC1=C(C)C(=O)C2=C(C1=O)[C@H](COC(N)=O)[C@]1(OC)[C@@H]3N[C@@H]3CN21` returned a cell growth of 60.4 ± 24%.

The compound `c1csc(C[N+]23CN4CN(CN(C4)C2)C3)c1` displayed a cell growth of 108 ± 17%.

In turn, `CC(/C=N/N=C(N)N)=N\N=C(N)N` returned a cell growth of 70.6 ± 16%.

In turn, `S=C=NCc1ccccc1` had a cell growth of 109 ± 28%.

As for `Cc1cc2c(C(C)C)c(O)c(O)c(C=O)c2c(O)c1-c1c(C)cc2c(C(C)C)c(O)c(O)c(C=O)c2c1O`, the cell growth worked out at 86 ± 61%.

Turning to `COC1CC(OC2CCC3(C=O)C4CCC5(C)C(C6=CC(=O)OC6)CCC5(O)C4CCC3(O)C2)OC(C)C1OC1OC(COC2OC(CO)C(O)C(O)C2O)C(O)C(O)C1O` (stereo unspecified), the cell growth worked out at 63.1 ± 13%.

As to `O=c1[nH]c2ccccc2n1C1CCN(CCCC(c2ccc(F)cc2)c2ccc(F)cc2)CC1`, the cell growth was 90.6 ± 41%.

For `C/C1=C\[C@H](C)C[C@H](C)OC(=O)CC(c2ccc(O)cc2)NC(=O)[C@@H](Cc2c(Br)[nH]c3ccccc23)N(C)C(=O)[C@H](C)NC(=O)[C@@H](C)C1` (stereo partly specified), the cell growth came to 25 ± 5.7%.

As to `C[C@@H]1C[C@H]2CC[C@H](O2)[C@H](C)C(=O)O[C@@H](C)C[C@@H]2CC[C@@H](O2)[C@@H](C)C(=O)O[C@H](C)C[C@H]2CC[C@H](O2)[C@H](C)C(=O)O[C@@H](C)C[C@@H]2CC[C@@H](O2)[C@@H](C)C(=O)O1`, the cell growth is 31.3 ± 6%.
